Screening data deposited in PubChem BioAssay by several laboratories.
GAA850 FXN act = increases GAA850 frataxin promoter reporter activity; HEK293 lucGAA850 FXN promoter luciferase reporter, 24 h; percent of 10 µM SAHA response; activation, % at 6 µM; AID 540364; 0.56% of 360,000 active;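 active = activation above the average of all compounds screened plus 3 SD, cutoff fixed separately per campaign, cut at about 7.5% in these data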
AHR activator = activators of human aryl hydrocarbon receptor. P35869. AHR-responsive luciferase reporter cells, luminescence. activation, % at 5 µM. 2.5% of 320,000 active. AID 2796; in the data active = activation above about 47%
HSF1 activator = increases HSF-1 driven luciferase reporter signal; NIH3T3-HGL HSF-1 luciferase reporter, MG132, 8 h; 100% = twice DMSO control signal; activation, % at 9 µM; 1.7% of 300,000 active;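 active = mean replicate activation of at least 50% with a set share of replicates each reaching 50%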
HSF1 inh = HSF1 inhibition. NIH3T3-HGL HSE-luciferase, MG132-induced, luminescence 8 h; active compounds read low. activity change, negative = inhibition, % at 7.5 µM (by protocol). 0.77% of 300,000 active. AID 2098;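 active = more than half of replicate wells show activity change below -50%, luminescence cut by over half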;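 note: luciferase reports HSF-1 transcriptional activity via heat shock element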
NR0B1 inh = NR0B1 (DAX1) inhibition; P51843; HEK293 Gal4-DAX1 luciferase reporter, luminescence; inhibition, % at 6.75 µM; 0.99% of 340,000 active;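 active = inhibition above the mean over all tested compounds plus 3 SD, cut at about 4.2% in these data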;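 note: inhibition shows as a rise in luminescence from relieved DAX1 repression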
Target sequence (P51843 207-470 limits assumed): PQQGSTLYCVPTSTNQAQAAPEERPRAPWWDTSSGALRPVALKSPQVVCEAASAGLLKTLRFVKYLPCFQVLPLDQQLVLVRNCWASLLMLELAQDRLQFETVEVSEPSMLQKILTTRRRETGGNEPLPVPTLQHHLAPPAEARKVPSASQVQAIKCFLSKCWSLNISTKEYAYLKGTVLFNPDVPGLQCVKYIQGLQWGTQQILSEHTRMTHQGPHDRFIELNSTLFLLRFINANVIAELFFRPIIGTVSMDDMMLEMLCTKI
Hits are given with their value; 0 = inactive; - = no result given. Compounds with a hit are over-represented: about 5.4% of the library has one in this group of screens.

SMILES	GAA850 FXN act	AHR activator	HSF1 activator	HSF1 inh	NR0B1 inh
COc1cccc(OC)c1C(=O)NC(=S)Nc1ccc2c(c1)Cc1ccccc1-2	0	0	0	0	0
COc1ccc(-c2cc3nc(C)cc(N4CCN(C(=O)c5ccoc5)CC4)n3n2)cc1	0	-	-	-	0
COc1cccc(/C=N/n2c(-c3n[nH]c4c3CCC4)n[nH]c2=S)c1O	0	0	0	0	0
Cc1ccc(Sc2nc(C)c([N+](=O)[O-])c(C)c2C#N)cc1	0	0	0	0	-
Cc1nc(S(=O)(=O)Nc2ccccc2C(=O)NCC2CC2)cn1C	0	0	0	0	0
COc1ccccc1Oc1nc2ccccn2c(=O)c1/C=C(\C#N)C(=O)Nc1c(C)n(C)n(-c2ccccc2)c1=O	0	0	0	0	4.8
CC(C)CCN1CCN(Cc2cccn2-c2cccnc2)CC1CCO (centres undefined)	0	0	0	0	0
CCCN(CCC)CCNC(=O)c1cc2c(=O)n(CC)c3ccccc3c2s1	0	0	0	0	4.6
Clc1c(CSc2nc3ccccc3o2)nc2ccccn12	0	0	87	0	0
Cc1cc(-c2nnc(CCC(=O)N(C)CCc3ccccc3)o2)no1	0	0	0	0	0
C=CCn1c(O)c(N=NC(=O)CNC(=O)Cc2ccccc2)c2ccccc21	0	53	0	0	0
COCCOC(=O)C1=C(N)OC2=C(C(=O)CC(C)(C)C2)C1c1ccncc1 (centres undefined)	0	0	0	0	5.3
Cc1ccc(Cn2c(SCC(=O)N(C)C3CCS(=O)(=O)C3)nc3ccccc3c2=O)cc1 (centres undefined)	0	0	0	0	0
Cc1ccn(CC(=O)NC2CC(C)(C)Cc3c2cnn3-c2ccc(F)cc2)n1 (centres undefined)	0	0	0	0	0
CC1CCCC/C1=N\Nc1ccc(S(N)(=O)=O)cc1[N+](=O)[O-] (centres undefined)	0	0	68	0	0
Cc1cccc(N2CCN(c3ccc(N4C(=O)CCCC4=O)cc3[N+](=O)[O-])CC2C)c1 (centres undefined)	0	70.0	0	0	0
CCOC(=O)Cn1nnnc1C(CC)N(Cc1cccs1)Cc1cc2cc(C)ccc2[nH]c1=O (centres undefined)	0	0	0	0	0
CC(=O)Nc1cccc(OCCCNC(=O)c2ccc(F)cc2)c1	0	0	0	0	0
O=C(CN1CCN(c2ccc(O)cc2)CC1)N(C1CC1)C1CCS(=O)(=O)C1 (centres undefined)	0	0	-	-	0
CC(=C\C(=O)O)/C(=C\c1cccc2ccccc12)C(=O)O	0	0	0	0	0
COc1ccc(N2CCN(C(CNC(=O)CC(C)(C)C)c3ccc4c(c3)OCO4)CC2)cc1 (centres undefined)	0	0	0	0	0
Cc1ccc(C)c(Oc2cc(NC(=O)CCCn3nc(C)c([N+](=O)[O-])c3C)cc([N+](=O)[O-])c2)c1	0	0	72	0	0
O=C(N/N=C/c1ccc(O)cc1)c1[nH]c2ccc(Br)cc2c1-c1ccccc1	0	0	0	-58	0
COc1cc(/C=N/NC(=O)C(Cc2c[nH]c3ccccc23)NC(=O)OCC(C)C)cc([N+](=O)[O-])c1OCc1ccccc1 (centres undefined)	0	64	0	0	5.2
Cc1ccnc(NC(=O)c2sc3cc(Cl)ccc3c2Cl)c1	0	0	54.3	0	0
SMILES	GAA850 FXN act	AHR activator	HSF1 activator	HSF1 inh	NR0B1 inh
CCCc1ccc(OCc2ccc(C(=O)NN)o2)c(OC)c1	0	56	0	0	0
CC1(C)CCCN(Cc2c(O)ccc3c(=O)c(-c4nc5ccccc5s4)c(N)oc23)C1	0	0	79.4	0	0
O=C1CN(S(=O)(=O)c2ccccc2)CCN1	0	0	-	-	0
O=C(Nc1ccccc1N1CCOCC1)c1ccc([N+](=O)[O-])s1	0	0	-	-	0
COc1ccc(C2NC(=O)CCC2[N+](=O)[O-])c(OC)c1 (centres undefined)	0	0	56	0	0
O=C(COC(=O)/C=C/C(=O)OCC(=O)Nc1ccccc1F)Nc1ccccc1F	0	0	66	0	0
Cn1c(=O)c2ncn(C)c2n(C)c1=O	0	-	-	-	0
CN1CCN(C(=S)c2ccc(-c3cccc(Cl)c3Cl)o2)CC1	0	0	68	0	0
Cc1occc1C(=O)Nc1cccc2ccccc12	0	0	73	0	0
O=C(Nc1nccs1)c1ccc(Br)cc1	0	0	0	0	0
CCCn1c(NC(=O)c2ccc(F)cc2)nc2ccccc21	0	53	0	0	0
Cc1ccc(C)c2sc(N)nc12	0	0	0	0	0
Cc1ccc(N2Cc3ccccc3OC(C)C2=O)cc1 (centres undefined)	0	0	55	0	0
COc1ccccc1C(=O)N/C(=C\c1cn(C)c2ccccc12)C(=O)N1CCCC1	0	0	0	0	0
Cc1ccc(C(=O)Nc2sc(C)c(-c3ccccc3)c2C(N)=O)cc1[N+](=O)[O-]	0	0	0	-81	0
Clc1ccsc1-c1ccnc(-n2cccc2)n1	0	57	0	0	0
CN(C)c1cccc(C(=O)NNC(=O)C23CC4CC(CC(C4)C2)C3)c1	0	0	-	-	0
C[C@H](CO)N1C[C@H](C)[C@@H](CN(C)C)Oc2c(NS(=O)(=O)c3ccc(F)cc3)cccc2C1=O	0	0	-	-	0
COc1ccc(C(=O)NC2CCN(Cc3c(F)cccc3Cl)CC2)cc1OC	0	0	0	0	0
Nc1ccccc1N1C(=O)c2cccc3cccc(c23)C1=O	0	67	0	0	-
Cc1cccc(N2CCN(c3cccc(C)c3)C2c2cccnc2)c1	0	0	67	0	0
Cc1nn(-c2ccc3ccccc3c2)c(=O)c2ccccc12	0	0	0	0	0
COc1ccccc1NC(=O)Nc1nc(CC(=O)NCc2cccnc2)cs1	0	0	0	0	4.8
Nc1n[nH]c(N)c1N=Nc1ccc2c(c1)OCO2	0	48.1	0	0	4.8
Cc1cc(C(=O)NNC(=O)c2ccc(F)cc2)c(C)s1	0	0	-	-	0
SMILES	GAA850 FXN act	AHR activator	HSF1 activator	HSF1 inh	NR0B1 inh
CCC(CC)C(=O)N(C)c1c(C)nc2c(OCc3cccc(OC)c3)cccn12	0	-	-	-	-
O=C1COc2ccc(-c3csc(NCC4CCCO4)n3)cc2N1 (centres undefined)	0	77.5	0	0	0
COC(=O)c1sc(NC(=O)COc2ccccc2)nc1C	0	0	0	0	0
COc1ccc(C(=O)/C=C2\NCC3c4ccccc4CCN3C2=O)cc1 (centres undefined)	0	89	0	0	0
O=C(COC(=O)c1ccccc1[N+](=O)[O-])c1ccc2c(c1)OCO2	0	0	0	-66.4	0
O=c1cc(-c2ccccc2)oc2ccccc12	0	0	-	-	6.0
CCCCC(=O)Nc1ccc(NC(=O)c2ccc(C)c([N+](=O)[O-])c2)cc1OC	0	72	0	0	0
COc1cccc(-c2cc(C(=O)NCc3ccco3)no2)c1	0	0	61	0	0
CCOC(=O)C1(CCOc2ccccc2)CCN(Cc2cccc(-n3cccn3)c2)CC1	0	0	0	-60	0
COc1ccc(C(C)(C)C)cc1NC(=O)c1[nH]c(C)c(C(C)=O)c1C	0	0	0	0	0
Oc1ccccc1-c1ccn[nH]1	0	0	-	-	0
CCC/C(=N/NC(=O)c1ccc2c(c1)OCO2)c1cccs1	0	64	0	0	0
CCCn1nc(NC(=O)c2cccs2)c2cc3cc(OC)ccc3nc21	0	65.7	0	0	0
CCCC1=Nc2cc(C(=O)NCCCN3CCN(C)CC3)ccc2Sc2ccccc21	0	0	0	-51	0
O=C(O)CSc1cnc2ccccc2n1	0	0	0	0	0
CCc1ccc(NC(=O)c2[nH]c(C)c(C(C)=O)c2C)cc1	0	0	0	0	0
